# Experimental data reported in PubChem BioAssay (Tox21).
# A number with no mark means an inactive call. Inconclusive results are not listed. A call without a number means that no potency is given here. The source made the active and inactive calls. Unless noted, calls follow the shape of the dose curve; as a rule, active = well fitted curve in the direction sought with a large enough effect in the repeat runs; inconclusive = weak or mixed curves; inactive = no such curve, though single readings can be large; an effect the other way counts as inactive or inconclusive.
# Columns and labels:
# [1] = qHTS assay for small molecules that induce genotoxicity in human embryonic kidney cells expressing luciferase-tagged ATAD5 (AID 651632); also: nearly all actives have a fitted effect of over 15% in size
# Summary of the method: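 HEK293T cells carrying a luciferase reporter tagged to ATAD5 were exposed to compound or DMSO vehicle for 16 hr at 37C, 5% CO2. Amplite was added, and after 30 min at room temperature luciferase activity was read as a marker of ATAD5 induction.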
# [2] = qHTS assay for small molecule agonists of the p53 signaling pathway - cell viability (AID 651633; calls by dose curve;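 also: p53RE-bla HCT reporter cells with a stable beta-lactamase p53 reporter; series mostly up to about 83 µM; nearly all actives have a fitted effect of over 30% in size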)
# Summary of the method: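 p53RE-bla cells were treated with compound for 16 hours at 37 C. Cytotoxicity was then measured as CellTiter-Glo luminescence after 30 min at room temperature.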
# [3] = qHTS assay to test for compound auto fluorescence at 590 nm (red) in HepG2 cells (AID 720674)
# Summary of the method: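 HepG2 cells, 2,000 per well in MEM with 10% FBS, attached overnight at 37 C, then got 23 nL compound or DMSO. After 1 hr at 37 C, 5% CO2, red fluorescence was read at 540/590 nm against Rose Bengal sodium as reference.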
# [4] = qHTS assay to test for compound auto fluorescence at 535 nm (green) in HepG2 cells (AID 720675)
# [5] = qHTS assay to test for compound auto fluorescence at 460 nm (blue) in HEK293 cells (AID 720678)
# Summary of the method: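 Auto fluorescence in the blue band was quantified as triamterene equivalency. HEK293 cells were seeded at 2,000/well, dosed after a 4-5 hr attachment, and kept overnight at 37C before the 405/460 nm reading.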
# [6] = qHTS assay to test for compound auto fluorescence at 590 nm (red) in HEK293 cells (AID 720679)
# Summary of the method: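 Autofluorescence equivalency to Rose Bengal sodium, 540/590nm, in HEK293 cells exposed overnight to 23 nL compound per well.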
# [7] = qHTS assay to test for compound auto fluorescence at 535 nm (green) in HEK293 cells (AID 720680)
# [8] = qHTS assay to test for compound auto fluorescence at 460 nm (blue) in HEK293 cell free culture (AID 720681)
# Summary of the method: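 Compounds were added to cell-free DMEM with 10% FBS and fluorescence read directly. The blue channel used 405 nm excitation and 460 nm emission, with triamterene as the reference fluorophore.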
# [9] = qHTS assay to test for compound auto fluorescence at 535 nm (green) in HEK293 cell free culture (AID 720682)
# Summary of the method: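 Green-channel intensity (Ex/Em 485/535 nm) was recorded from compound-treated wells containing only DMEM with 10% FBS. Fluorescein provided the equivalency standard.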
# [10] = qHTS assay to test for compound auto fluorescence at 590 nm (red) in HEK293 cell free culture (AID 720683)
# Summary of the method: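 Cell-free wells of DMEM with 10% FBS received compound, and intrinsic fluorescence was read at excitation/emission 540/590 nm. Values expressed as equivalence to Rose Bengal sodium.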
# [11] = qHTS assay to test for compound auto fluorescence at 590 nm (red) in HepG2 cell free culture (AID 720684)
# Summary of the method: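 Compound was pinned into wells holding MEM with 10% FBS and no cells, and red fluorescence was read at Ex/Em 540/590 nm. Signal is expressed as auto fluorescence equivalency relative to Rose Bengal sodium.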
# [12] = qHTS assay to test for compound auto fluorescence at 460 nm (blue) in HepG2 cell free culture (AID 720685)
# Summary of the method: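 Compound (23 nL) or DMSO pinned into cell-free MEM with 10% FBS; blue fluorescence read at 405/460 nm excitation/emission, expressed as auto-fluorescence equivalency to triamterene.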
# [13] = qHTS assay to test for compound auto fluorescence at 535 nm (green) in HepG2 cell free culture (AID 720686)
# [14] = qHTS assay to test for compound auto fluorescence at 460 nm (blue) in HepG2 cells (AID 720687)
# Summary of the method: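 HepG2 cells in MEM with 10% FBS, attached overnight at 37 C, were exposed to compound or DMSO for 1 hr at 37 C, 5% CO2. Blue fluorescence was read at 405/460 nm, with triamterene as reference fluorophore.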
# [15] = molecular target: Glucocorticoid receptor (Homo sapiens) (UniProt P04150); experiment: qHTS assay to identify small molecule agonists of the glucocorticoid receptor (GR) signaling pathway (AID 720691; active = well fitted activation curve with a large enough effect in the signal ratio in the repeat runs, not every such curve was filed as active; the % refers to the signal ratio)
# Glucocorticoid receptor (Homo sapiens), sequence (P04150 whole entry, looked up): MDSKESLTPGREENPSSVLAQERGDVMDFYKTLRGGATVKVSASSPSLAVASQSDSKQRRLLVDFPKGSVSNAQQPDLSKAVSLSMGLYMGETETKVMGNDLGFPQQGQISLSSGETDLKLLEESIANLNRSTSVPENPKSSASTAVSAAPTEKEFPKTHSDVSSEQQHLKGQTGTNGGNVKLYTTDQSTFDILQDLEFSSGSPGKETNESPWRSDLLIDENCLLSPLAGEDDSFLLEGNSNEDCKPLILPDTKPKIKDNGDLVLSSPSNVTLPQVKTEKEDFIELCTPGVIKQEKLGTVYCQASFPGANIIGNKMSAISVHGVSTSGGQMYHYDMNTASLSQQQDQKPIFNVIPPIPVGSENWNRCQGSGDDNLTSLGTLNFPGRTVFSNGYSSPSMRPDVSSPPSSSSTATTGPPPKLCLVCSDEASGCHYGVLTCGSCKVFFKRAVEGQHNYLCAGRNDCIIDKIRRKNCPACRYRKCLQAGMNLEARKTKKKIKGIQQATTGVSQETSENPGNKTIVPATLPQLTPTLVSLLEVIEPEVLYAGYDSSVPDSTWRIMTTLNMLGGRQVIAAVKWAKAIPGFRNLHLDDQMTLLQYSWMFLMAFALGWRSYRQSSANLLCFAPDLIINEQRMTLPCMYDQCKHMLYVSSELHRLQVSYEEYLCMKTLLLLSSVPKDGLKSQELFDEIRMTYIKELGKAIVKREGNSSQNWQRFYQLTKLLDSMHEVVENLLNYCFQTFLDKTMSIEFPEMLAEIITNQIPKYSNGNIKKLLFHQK
# Summary of the method: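 GR-bla HeLa cells (beta-lactamase reporter under glucocorticoid response element) were plated 4 h at 37 C/5% CO2, given compounds in DMSO, and incubated 18 h at 37 C. LiveBLAzer B/G FRET substrate was added for 2 h at room temperature, then fluorescence intensity read.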
# [16] = molecular target: Glucocorticoid receptor (Homo sapiens) (UniProt P04150); experiment: qHTS assay to identify small molecule antagonists of the glucocorticoid receptor (GR) signaling pathway (AID 720692; active = well fitted inhibition curve with a large enough effect in the signal ratio in the repeat runs, not every such curve was filed as active; the % refers to the signal ratio)
# Summary of the method: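 GR-bla HeLa cells (beta-lactamase reporter under glucocorticoid response element) were pre-plated 4 h at 37 C, treated with compounds plus 5 nM dexamethasone (final) for 18 h, then read by LiveBLAzer B/G FRET fluorescence after 2 h.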
# [17] = qHTS assay for small molecules that induce genotoxicity in human embryonic kidney cells expressing luciferase-tagged ATAD5 - cell viability (AID 651634; calls by dose curve; also: nearly all actives have a fitted effect of over 25% in size)
# Summary of the method: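 HEK293T cells expressing luciferase-tagged ATAD5 were exposed to compound or DMSO for 15.5 hr at 37C, 5% CO2. Viability was then read as live-cell protease activity by CellTiter-Fluor fluorescence after 30 min at 37C.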
# [18] = qHTS assay for small molecule disruptors of the mitochondrial membrane potential (AID 720635); also: potency is read from the fitted curve at half-maximal effect
# Summary of the method: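 HepG2 cells exposed to compound 1 hr at 37C, then Mito-MPS dye 30 min. Ratio read of aggregate (540/590 nm) versus monomer (490/535 nm) fluorescence.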
# [19] = qHTS assay for small molecule disruptors of the mitochondrial membrane potential - cell viability (AID 720634; calls by dose curve;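 also: human HepG2 liver cancer cells; series mostly up to about 83 µM; nearly all actives have a fitted effect of over 20% in size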)
# Summary of the method: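 HepG2 cells seeded overnight at 37 C, then exposed to compound or DMSO for 1 hr at 37 C, 5% CO2. m-MPI dye added, then CellTiter-Glo for 30 min at room temperature; viability read as ATP luminescence.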
Compound,Potency [1],outcome [2],outcome [3],outcome [4],outcome [5],outcome [6],outcome [7],outcome [8],outcome [9],outcome [10],outcome [11],outcome [12],outcome [13],outcome [14],Potency [15],outcome [16],Potency [17],Potency [18],outcome [19]
Nc1cccc(O)c1,inactive,inactive,inactive,inactive,inactive,inactive,inactive,inactive,inactive,inactive,inactive,inactive,inactive,inactive,inactive,inactive,–,–,–
C[Si](C)(C)C,inactive,inactive,inactive,–,inactive,inactive,inactive,inactive,–,inactive,inactive,inactive,–,–,inactive,inactive,inactive,inactive,–
CC/C=C\CC1=C(C)CCC1=O,inactive,inactive,inactive,–,inactive,inactive,inactive,inactive,inactive,inactive,inactive,inactive,inactive,–,–,–,inactive,–,inactive
CC(=O)c1ccc2c(c1)Cc1ccccc1-2,inactive,–,inactive,inactive,inactive,inactive,inactive,inactive,–,inactive,inactive,inactive,inactive,inactive,–,–,inactive,–,inactive
O=C(Nc1ccc(Cl)c(Cl)c1)C1CC1,inactive,inactive,inactive,inactive,inactive,inactive,inactive,inactive,inactive,inactive,inactive,inactive,inactive,inactive,inactive,inactive,inactive,11.9 µM (active),–
CN(C)CCOCCO,inactive,inactive,inactive,inactive,inactive,inactive,inactive,inactive,inactive,inactive,inactive,inactive,inactive,inactive,inactive,inactive,inactive,inactive,–
CC(=O)Nc1ccc(S(=O)(=O)Cl)cc1,–,inactive,inactive,inactive,inactive,inactive,inactive,inactive,inactive,inactive,inactive,inactive,inactive,inactive,inactive,inactive,inactive,–,inactive
CC(CO)c1ccccc1 (stereo not drawn),inactive,inactive,inactive,inactive,inactive,inactive,inactive,inactive,inactive,inactive,inactive,inactive,inactive,inactive,–,–,inactive,inactive,–
COP(=O)(OC)OC(c1ccc(Cl)cc1)P(=O)(OC)OC (stereo not drawn),inactive,–,inactive,inactive,inactive,inactive,inactive,inactive,inactive,inactive,inactive,inactive,inactive,inactive,inactive,inactive,inactive,inactive,inactive
C[C@H](CCC(=O)O)[C@H]1CC[C@H]2[C@@H]3C(=O)C[C@@H]4CC(=O)CC[C@]4(C)[C@H]3CC(=O)[C@]12C,inactive,inactive,inactive,inactive,inactive,inactive,inactive,inactive,inactive,inactive,inactive,inactive,inactive,inactive,inactive,inactive,inactive,–,–
CC(C)N(c1ccccc1)C(C)C,inactive,–,inactive,inactive,inactive,inactive,inactive,inactive,inactive,inactive,inactive,inactive,inactive,inactive,inactive,inactive,inactive,–,inactive
COc1nccnc1NS(=O)(=O)c1ccc(N)cc1,inactive,inactive,inactive,inactive,inactive,inactive,inactive,inactive,–,inactive,inactive,inactive,–,–,–,–,inactive,–,–
O=C1c2ccccc2C(=O)c2cc(S(=O)(=O)O)ccc21,inactive,inactive,inactive,inactive,inactive,inactive,inactive,inactive,inactive,inactive,inactive,inactive,inactive,inactive,inactive,inactive,inactive,–,–
